Assay results: the supplement of paper PMC7261846
Counter-ions that a name gives are not always drawn. ± gives the uncertainty stated by the source.

System: Candida albicans SNY425 biofilm
Test: biofilm OD600 with compound plus antifungal (OD600 (absorbance)); higher = more biofilm remaining
[1] = assay detail: disruption of 24-h mature biofilm (compound + antifungal for a second 24 h)
[2] = assay detail: sustained inhibition (compound + antifungal during 90-min adherence and 24-h growth)

SMILES | biofilm OD600 [1] | biofilm OD600 [2]
CCC[C@@]1(CCc2ccccc2)CC(O)=C([C@H](CC)c2cccc(NS(=O)(=O)c3ccc(C(F)(F)F)cn3)c2)C(=O)O1 [tipranavir] + C[C@@H]1[C@H](O)[C@@H](C)/C=C/C=C/C=C/C=C/C=C/C=C/C=C/[C@H](O[C@@H]2O[C@H](C)[C@@H](O)[C@H](N)[C@@H]2O)C[C@@H]2O[C@](O)(C[C@@H](O)C[C@@H](O)[C@H](O)CC[C@@H](O)C[C@@H](O)CC(=O)O[C@H]1C)C[C@H](O)[C@H]2C(=O)O [amphotericin B] (first compound 12.5 µM) | 0.264 ± 0.0073 | 0.185 ± 0.0069
CC(C)c1nc(CN(C)C(=O)N[C@H](C(=O)N[C@@H](Cc2ccccc2)C[C@H](O)[C@H](Cc2ccccc2)NC(=O)OCc2cncs2)C(C)C)cs1 [ritonavir] + OC(Cn1cncn1)(Cn1cncn1)c1ccc(F)cc1F [fluconazole] (first compound 12.5 µM) | 0.249 ± 0.0077 | 0.168 ± 0.014
C[C@]1(Cn2ccnn2)[C@H](C(=O)O)N2C(=O)C[C@H]2S1(=O)=O [Tazobactam] + C[C@@H]1[C@H](O)[C@@H](C)/C=C/C=C/C=C/C=C/C=C/C=C/C=C/[C@H](O[C@@H]2O[C@H](C)[C@@H](O)[C@H](N)[C@@H]2O)C[C@@H]2O[C@](O)(C[C@@H](O)C[C@@H](O)[C@H](O)CC[C@@H](O)C[C@@H](O)CC(=O)O[C@H]1C)C[C@H](O)[C@H]2C(=O)O [amphotericin B] (first compound 12.5 µM) | 0.308 ± 0.008 | 0.193 ± 0.0071
CC[C@H](C)[C@H](N)C(=O)N1CCSC1 [P32/98 hemifumarate salt] + C[C@@H]1[C@H](O)[C@@H](C)/C=C/C=C/C=C/C=C/C=C/C=C/C=C/[C@H](O[C@@H]2O[C@H](C)[C@@H](O)[C@H](N)[C@@H]2O)C[C@@H]2O[C@](O)(C[C@@H](O)C[C@@H](O)[C@H](O)CC[C@@H](O)C[C@@H](O)CC(=O)O[C@H]1C)C[C@H](O)[C@H]2C(=O)O [amphotericin B] (first compound 12.5 µM) | 0.259 ± 0.014 | 0.181 ± 0.0051
